From PubChem BioAssay (EPA / NIEHS)
“And” between values parts separate entries of the source, which are not always exact repeats. Identical values can stand only once. More than one record can exist for a structure, and the calls need not agree. The source made the active and inactive calls. The calls were made as follows: active = hit-call score of the fitted dose curve at least 0.9, where 1 is the maximum; inactive = score below 0.9.

What was measured:
Conditions in all cases: mRNA level, 48 h; actives raise or lower the signal
[1] = read-out: growth arrest and DNA damage 45 (GADD45G), GADD45G (gene 10912); assay: LTEA_HepaRG_GADD45G: Life Technologies and Expression Analysis (LTEA) Assay for growth arrest and DNA damage 45 (GADD45G) using HepaRG (AID 2283499)
Procedure, shortened: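 Human hepatic HepaRG line treated 48 h with chemicals (eight concentrations, half-log steps from 100 uM); transcript induction or repression of GADD45G scored by qRT-PCR versus DMSO vehicle.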

[2] = read-out: Glutamate-cysteine ligase regulatory (GCLM), GCLM (gene 2730); assay: LTEA_HepaRG_GCLM: Life Technologies and Expression Analysis (LTEA) Assay for Glutamate-cysteine ligase regulatory (GCLM) using HepaRG (AID 2283500)
Procedure, shortened: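 In this multiplexed HepaRG gene-expression assay, GCLM mRNA change after 48 h treatment (8 concentrations, max 100 uM) was scored against DMSO by bidirectional curve fitting.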

[3] = read-out: Glutathione S-transferase M3 (GSTM3), GSTM3 (gene 2947); assay: LTEA_HepaRG_GSTM3: Life Technologies and Expression Analysis (LTEA) Assay for Glutathione S-transferase M3 (GSTM3) using HepaRG (AID 2283501)
Procedure, shortened: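 Changes in GSTM3 expression, an oxidative-stress marker, were scored by bidirectional curve fitting against 0.5% DMSO vehicle. Human HepaRG cultures received chemicals for 48 h in duplicate, highest concentration 100 uM with half-log dilutions.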

[4] = read-out: Heat shock 70 kDa protein 1 (HSPA1A), gene 3303; assay: LTEA_HepaRG_HSPA1A: Life Technologies and Expression Analysis (LTEA) Assay for Heat shock 70 kDa protein 1 (HSPA1A) using HepaRG (AID 2283502)
Procedure, shortened: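 An oxidative-stress marker readout: HepaRG cells treated 48 h in duplicate with an eight-point series (highest 100 uM) had HSPA1A mRNA quantified by TaqMan qRT-PCR. Activity was fitted in both directions using 0.5% DMSO as baseline.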

[5] = read-out: Hypoxia-inducible factor 1-alpha (Homo sapiens) (UniProt Q16665); assay: LTEA_HepaRG_HIF1A: Life Technologies and Expression Analysis (LTEA) Assay for Hypoxia-inducible factor 1 (HIF1A) Trancription factor using HepaRG (AID 2283503);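 also: HIF1A transcript by TaqMan qRT-PCR normalized to ACTB GAPDH and POLR2A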
Procedure, shortened: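 Gain- or loss-of-signal HIF1A mRNA changes are fitted against a DMSO baseline. HepaRG cultures receive eight concentrations, highest 100 uM, for 48 h in serum-free induction medium with 0.5% DMSO.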

[6] = read-out: 3-Hydroxy-3-Methylglutaryl-CoA Synthase 2 (HMGCS2), HMGCS2 (gene 3158); assay: LTEA_HepaRG_HMGCS2: Life Technologies and Expression Analysis (LTEA) Assay for 3-Hydroxy-3-Methylglutaryl-CoA Synthase 2 (HMGCS2) using HepaRG (AID 2283504)
Procedure, shortened: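 Expression of HMGCS2 in human HepaRG liver cells is measured by qRT-PCR 48 h after dosing (highest 100 uM, half-log series, 0.5% DMSO). Values come from bidirectional concentration-response fitting with DMSO as baseline.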

[7] = read-out: HGF (gene 3082); assay: LTEA_HepaRG_HGF: Life Technologies and Expression Analysis (LTEA) Assay for Hepatocyte Growth Facto (HGF) using HepaRG (AID 2283505)
Procedure, shortened: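 Gain or loss of HGF mRNA in human HepaRG liver cells after 48 h chemical exposure; eight concentrations up to 100 uM with 0.5% DMSO vehicle, quantified by TaqMan qRT-PCR.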

[8] = read-out: Insulin Like Growth Factor 1 (IGF1), IGF1 (gene 3479); assay: LTEA_HepaRG_IGF1: Life Technologies and Expression Analysis (LTEA) Assay for Insulin Like Growth Factor 1 (IGF1) using HepaRG (AID 2283506)
Procedure, shortened: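 Endpoint: IGF1 mRNA change by qRT-PCR, housekeeping-normalized, fitted bidirectionally relative to 0.5% DMSO vehicle. Human HepaRG cells were treated 48 h in serum-free induction medium, eight half-log concentrations topping at 100 uM.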

[9] = read-out: Intercellular Adhesion Molecule 1 (ICAM1), ICAM1 (gene 3383); assay: LTEA_HepaRG_ICAM1: Life Technologies and Expression Analysis (LTEA) Assay for Intercellular Adhesion Molecule 1 (ICAM1) using HepaRG (AID 2283507)
Procedure, shortened: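 Gain or loss of transcript in HepaRG hepatic cells is quantified by qRT-PCR after 48 h chemical exposure (up to 100 uM, half-log steps), with DMSO as baseline.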

[10] = read-out: Insulin-like growth factor-binding protein 1 (IGFBP1), IGFBP1 (gene 3484); assay: LTEA_HepaRG_IGFBP1: Life Technologies and Expression Analysis (LTEA) Assay for Insulin-like growth factor-binding protein 1 (IGFBP1) using HepaRG (AID 2283508)
Procedure, shortened: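 mRNA induction or loss was quantified by qRT-PCR after 48 h chemical exposure of human HepaRG cells, with 0.5% DMSO as vehicle and baseline. Concentration-response over eight points up to 100 uM.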

[11] = read-out: Interleukin 6 (IL6), IL6 (gene 3569); assay: LTEA_HepaRG_IL6: Life Technologies and Expression Analysis (LTEA) Assay for Interleukin 6 (IL6) using HepaRG (AID 2283509)
Procedure, shortened: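 qRT-PCR read-out of IL6 transcript, normalized to three housekeeping genes, after 48 h chemical exposure of HepaRG cells; 8-point half-log series, top 100 uM, 0.5% DMSO vehicle. Bidirectional curve fitting against DMSO baseline.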

[12] = read-out: Interleukin 6 Receptor (IL6R), IL6R (gene 3570); assay: LTEA_HepaRG_IL6R: Life Technologies and Expression Analysis (LTEA) Assay for Interleukin 6 Receptor (IL6R) using HepaRG (AID 2283510);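 as to AC50: differentiated human HepaRG liver cells in serum-free induction medium; TaqMan qRT-PCR signal normalized to ACTB GAPDH and POLR2A housekeeping genes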
Procedure, shortened: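 In this HepaRG screen, test chemicals act on cells for 48 h at up to 100 uM (eight half-log points, duplicate wells). IL6R expression is quantified by qRT-PCR after normalization to ACTB, GAPDH and POLR2A, with DMSO as baseline.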

[13] = read-out: Potassium channel subfamily K member 1 (KCNK1), KCNK1 (gene 3775); assay: LTEA_HepaRG_KCNK1: Life Technologies and Expression Analysis (LTEA) Assay for Potassium channel subfamily K member 1 (KCNK1) using HepaRG (AID 2283511)
Procedure, shortened: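 HepaRG, 48 h exposure, 8-pt half-log series top 100 uM, 0.5% DMSO vehicle, duplicates. Readout: KCNK1 transcript by qRT-PCR (Fluidigm array), housekeeping-normalized; bidirectional curve fit relative to DMSO baseline.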

[14] = read-out: Keratin 19 (KRT19), KRT19 (gene 3880); assay: LTEA_HepaRG_KRT19: Life Technologies and Expression Analysis (LTEA) Assay for Keratin 19 (KRT19) using HepaRG (AID 2283512)
Procedure, shortened: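 Gene-expression endpoint in the human liver line HepaRG after 48 h exposure to up to 100 uM test chemical with 0.5% DMSO vehicle; KRT19 mRNA by qRT-PCR, analyzed bidirectionally versus DMSO.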

[15] = read-out: JUN Transcription Factor, JUN (gene 3725); assay: LTEA_HepaRG_JUN: Life Technologies and Expression Analysis (LTEA) Assay for JUN Transcription Factor using HepaRG (AID 2283513)
Procedure, shortened: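 Gene-expression endpoint: JUN mRNA (qRT-PCR, normalized to three reference genes) in HepaRG cultures treated 48 h with chemicals, duplicate wells, 100 uM maximum with half-log dilutions; bidirectional fitting relative to 0.5% DMSO.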

[16] = read-out: Lipase C (LIPC), LIPC (gene 3990); assay: LTEA_HepaRG_LIPC: Life Technologies and Expression Analysis (LTEA) Assay for Lipase C (LIPC) using HepaRG (AID 2283514)
Procedure, shortened: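 HepaRG, 48 h exposure, 8-pt half-log series from 100 uM in 0.5% DMSO, duplicates. Readout: LIPC mRNA by Fluidigm qRT-PCR, housekeeping-normalized (ACTB/GAPDH/POLR2A). Gain or loss fitted bidirectionally against DMSO baseline.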

[17] = read-out: Lipoprotein lipase (LPL), LPL (gene 4023); assay: LTEA_HepaRG_LPL: Life Technologies and Expression Analysis (LTEA) Assay for Lipoprotein lipase (LPL) using HepaRG (AID 2283515)
Procedure, shortened: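 HepaRG, 48 h exposure, 8-pt half-log dilutions from 100 uM, 0.5% DMSO vehicle, duplicates; qRT-PCR (Fluidigm array) of LPL mRNA vs housekeeping genes; bidirectional curve fit relative to DMSO baseline.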

[18] = read-out: MicroRNA 122 (MIR122), gene 406906; assay: LTEA_HepaRG_MIR122: Life Technologies and Expression Analysis (LTEA) Assay for MicroRNA 122 (MIR122) using HepaRG (AID 2283516); also: the transcript read is the microRNA miR-122
Procedure, shortened: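 Changes in transcript abundance, up or down relative to 0.5% DMSO vehicle, were scored after 48 h chemical treatment of HepaRG cells (maximum 100 uM). Quantification used TaqMan qRT-PCR normalized to housekeeping genes.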

[19] = read-out: matrix metalloproteinase-10 (MMP10), MMP10 (gene 4319); assay: LTEA_HepaRG_MMP10: Life Technologies and Expression Analysis (LTEA) Assay for matrix metalloproteinase-10 (MMP10) using HepaRG (AID 2283517)
Procedure, shortened: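 Transcript levels come from Fluidigm qRT-PCR normalized to three housekeeping genes, with curves fitted bidirectionally against 0.5% DMSO. Human HepaRG cells were dosed for 48 hours at concentrations up to 100 uM.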

[20] = read-out: Glutamate-cysteine ligase catalytic (GCLC), GCLC (gene 2729); assay: LTEA_HepaRG_GCLC: Life Technologies and Expression Analysis (LTEA) Assay for Glutamate-cysteine ligase catalytic (GCLC) using HepaRG (AID 2283498)
Procedure, shortened: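 HepaRG, 48 h exposure, 8-pt half-log series from 100 uM, 0.5% DMSO vehicle; TaqMan qRT-PCR for GCLC mRNA, housekeeping-normalized; bidirectional curve fit vs DMSO baseline.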

Measured: AC50

Sequence of Hypoxia-inducible factor 1-alpha (Homo sapiens) (Q16665 whole entry, looked up): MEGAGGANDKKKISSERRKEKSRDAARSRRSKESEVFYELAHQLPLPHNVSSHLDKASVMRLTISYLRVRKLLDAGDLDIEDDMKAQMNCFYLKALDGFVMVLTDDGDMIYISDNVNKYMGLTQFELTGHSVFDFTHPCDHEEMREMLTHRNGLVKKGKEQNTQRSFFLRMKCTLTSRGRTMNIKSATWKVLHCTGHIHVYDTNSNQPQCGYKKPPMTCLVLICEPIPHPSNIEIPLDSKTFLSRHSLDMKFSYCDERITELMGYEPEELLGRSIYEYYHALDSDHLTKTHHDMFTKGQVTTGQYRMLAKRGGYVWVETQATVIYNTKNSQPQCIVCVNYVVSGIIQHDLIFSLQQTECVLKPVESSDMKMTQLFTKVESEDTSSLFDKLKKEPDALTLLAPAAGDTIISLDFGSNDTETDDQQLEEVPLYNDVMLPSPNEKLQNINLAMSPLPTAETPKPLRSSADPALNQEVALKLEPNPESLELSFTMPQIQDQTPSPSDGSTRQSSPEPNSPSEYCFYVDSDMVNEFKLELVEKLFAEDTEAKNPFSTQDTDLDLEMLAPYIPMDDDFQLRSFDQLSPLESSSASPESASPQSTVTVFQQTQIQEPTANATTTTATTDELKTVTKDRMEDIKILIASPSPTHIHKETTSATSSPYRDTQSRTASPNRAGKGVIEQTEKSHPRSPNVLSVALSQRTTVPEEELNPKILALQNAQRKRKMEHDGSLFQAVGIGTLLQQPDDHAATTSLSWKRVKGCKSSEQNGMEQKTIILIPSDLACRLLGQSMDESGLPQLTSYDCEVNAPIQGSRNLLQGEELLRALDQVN

CN(C)C(=O)Nc1ccc(Cl)c(Cl)c1
active: [2] 50 µM | [10] 34.6 µM | [14] 50 µM
not listed: [20]
inactive: all other assays above

c1ccc2[nH]c(-c3cscn3)nc2c1
active: [10] 29 µM | [14] 35.2 µM
not listed: [20]
inactive: all other assays above

CCOC(=O)C(C)Oc1ccc(Oc2cnc3cc(Cl)ccc3n2)cc1 (stereo not given)
active: [8] 1.06 µM
not listed: [20]
inactive: all other assays above

CCCCC(CC)CN1C(=O)C2C3C=CC(C3)C2C1=O (stereo not given)
active: [1] 50 µM | [2] 50 µM | [6] 86.3 µM | [8] 50 µM | [10] 82.9 µM | [11] 74.9 µM | [16] 88.2 µM | [17] 58.4 µM
inactive: all other assays above

CC1(C)C(C=C(Cl)Cl)C1C(=O)OCc1cccc(Oc2ccccc2)c1 (stereo not given)
not listed: [20]
inactive: all other assays above

O=C(c1ccc(O)cc1O)c1ccc(O)cc1O
not listed: [20]
inactive: all other assays above

CCCOC(=O)c1ccc(C(=O)OCCC)nc1
inactive: all assays above

CCOC(=O)NCCOc1ccc(Oc2ccccc2)cc1
active: [1] 73.5 µM | [2] 82.4 µM | [6] 77.1 µM | [8] 89.5 µM | [10] 73.1 µM | [11] 77.9 µM | [12] 20.7 µM | [14] 89.8 µM | [16] 89 µM | [17] 81.6 µM | [18] 75.3 µM | [19] 50 µM
inactive: [20] | [3] | [4] | [5] | [7] | [9] | [13] | [15]

CCNc1nc(N)nc(Cl)n1
not listed: [20]
inactive: all other assays above

S=C(S)NCCNC(=S)S.[Mn+2].[S-]C([S-])=NCCN=C([S-])[S-].[Zn+2]
inactive: [2] | [3] | [4] | [5] | [7] | [13] | [14] | [15]
active: [1] 3.67 µM and 2.31 µM and 3.97 µM | [2] 25 µM | [3] 0.827 µM | [4] 1.21 µM and 4.71 µM | [5] 1.63 µM | [6] 2.25 µM and 1.36 µM and 1.93 µM | [7] 3.68 µM and 9.89 µM | [8] 1.35 µM and 1.45 µM and 2.57 µM | [9] 1.8 µM and 2.09 µM and 2.17 µM | [10] 56.2 nM and 104 nM and 174 nM | [11] 1.73 µM and 1.92 µM and 2.15 µM | [12] 1.55 µM and 1.5 µM and 1.32 µM | [14] 5.39 µM and 11.4 µM | [15] 1.36 µM and 1.75 µM | [16] 1.21 µM and 1.2 µM and 1.48 µM | [17] 1.11 µM and 1.17 µM and 2.99 µM | [18] 780 nM and 954 nM and 816 nM | [19] 846 nM and 655 nM

CCOC(=O)C(C)Oc1ccc(Oc2nc3ccc(Cl)cc3o2)cc1 (stereo not given)
active: [8] 20.2 µM
inactive: all other assays above
